Screens deposited in PubChem by several laboratories.
HePTP inhibitor – inhibitors of human HePTP phosphatase, primary screen, biochemical, absorbance, leukemia target; Tyrosine-protein phosphatase non-receptor type 7 (Homo sapiens), P35236; 110,000 compounds, 0.64% hits; recombinant HePTP phosphatase activity, OD absorbance; inhibition, % at 20 µM; in the data active = inhibition above about 50%;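 note: plate controls were vehicle for no effect and reference inhibitor for full effect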
Target sequence (P35236 whole entry, looked up): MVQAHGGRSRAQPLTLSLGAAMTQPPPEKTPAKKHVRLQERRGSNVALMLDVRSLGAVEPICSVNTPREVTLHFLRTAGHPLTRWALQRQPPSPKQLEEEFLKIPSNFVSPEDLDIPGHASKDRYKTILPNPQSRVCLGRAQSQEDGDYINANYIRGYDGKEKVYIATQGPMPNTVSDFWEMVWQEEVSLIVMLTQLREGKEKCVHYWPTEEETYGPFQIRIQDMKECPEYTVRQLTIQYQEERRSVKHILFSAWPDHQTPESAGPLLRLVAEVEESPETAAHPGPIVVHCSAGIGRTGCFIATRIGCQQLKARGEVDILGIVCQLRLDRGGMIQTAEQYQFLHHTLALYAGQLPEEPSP
ERa SRC1 inh – ERα–SRC-1 coactivator interaction inhibitors, primary screen, biochemical, TR-FRET, ERα LBD, estradiol-bound. Estrogen receptor (Homo sapiens), P03372. inhibition, % at 25.6 µM. TR-FRET ER-alpha LBD / SRC-1 peptide. 86,000 compounds, 1.7% hits; in the data active = inhibition above about 50%;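 note: 0% = receptor plus peptide control and 100% = peptide only without receptor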
ERb SRC1 inh – inhibitors of ERβ-SRC1 coactivator interaction, primary screen, biochemical, TR-FRET, ERβ LBD, SRC-1 peptide; Estrogen receptor beta (Homo sapiens), Q92731; TR-FRET ER-beta LBD / SRC1-Cy5 peptide binding; receptor agonist-loaded with 1 µM estradiol; inhibition, % at 25.6 µM; 86,000 compounds, 1.3% hits; AID 633, 2007;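 active = compounds whose percent inhibition of the receptor-coactivator binding signal exceeds about 50% in the single-dose screen, limit read from the data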;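 note: 0% = receptor plus peptide wells without compound and 100% = peptide-only wells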
Smad3 FoxH1 inh – Smad3/FoxH1 peptide binding inhibitors, primary screen, biochemical, TR-FRET. Mothers against decapentaplegic homolog 3 (Homo sapiens), P84022. TR-FRET Smad3/Dy647-FoxH1 peptide binding, europium anti-His. inhibition, % at 25 µM. 88,000 compounds, 0.29% hits. AID 630, 2007;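 active = compounds that reduce the energy-transfer binding signal between the protein and its labelled peptide by more than half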;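 note: 0% = Smad3 plus labelled peptide maximal FRET and 100% = peptide-only background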
Calb biofilm kill – clotrimazole potentiators killing Candida biofilms, primary screen, with clotrimazole, Alamar Blue. inhibition, % at 6 µM. 85,000 compounds, 0.14% hits. C. albicans biofilm + clotrimazole. AID 834, 2007;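 active = inhibition above 20%; inactive = inhibition below 20%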;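 note: preformed 24 hr biofilms exposed to compound for 48 hr; 0% = biofilm without compound and 100% = blank killed by clotrimazole plus chlorhexidine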
ERa SRC1 pot – enhancers of ERα–SRC-1 coactivator binding, primary screen, biochemical, TR-FRET, ERα LBD, low estradiol | 86,000 compounds, 1.3% hits | TR-FRET ERalpha-LBD/SRC-Cy5 coactivator binding, 2 h; 100 = basal binding, no effect | Estrogen receptor (Homo sapiens), P03372 | coactivator binding (% of control), % at 25.6 µM; in the data active = activity above about 200%;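 note: binding measured in presence of low estradiol as agonist stimulus; 0% = peptide alone without receptor and 100% = receptor with peptide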
An asterisk follows results filed as active; · = no result given; [ ] = another dose, or the depositor's remark. Sampled rows, rich in hits. Any-hit rate of the full collection: about 2.9%.

SMILES	HePTP inhibitor	ERa SRC1 inh	ERb SRC1 inh	Smad3 FoxH1 inh	Calb biofilm kill	ERa SRC1 pot
CC(=O)Nc1ccc(N=Cc2nc(-c3ccc(C)cc3)oc2O)cc1	10	81*	51*	37	3	61
Cc1ccc(CNc2nc3ccccc3n3nnnc23)cc1	8	51*	38	11	8	209*[fluorescence artefact?]
CCCCC(=O)Nc1sc2c(c1C(N)=O)CCC2	9	-2	-1	15	4	108
Nc1[nH]c(=S)[nH]c(=O)c1N=Nc1c(Br)cc(S(N)(=O)=O)cc1Br	·	·	·	54*	·	·
CCCCN(CCCC)S(=O)(=O)c1ccc(NC(=O)Cc2cccs2)cc1	·	67*[fluorescence artefact?]	67*	3	0	62
Cc1cc([N+](=O)[O-])ccc1-c1ccc(C(=O)Nc2ccc3oc(-c4ccccc4)nc3c2)o1	6	·	·	·	·	·
c1ccc2c[n+](Cc3ccnc4ccccc34)ccc2c1	·	·	·	101*	·	·
COCCCn1c2nc3ccccc3nc2c2c(=O)n(-c3ccccc3OC)cnc21	5	0	1	1	11	92
COCCN1C(=O)C(=O)/C(=C(/O)c2ccc3c(c2)OCCO3)C1c1ccc(C(=O)OC)cc1 (stereo not drawn)	0	-7	-10	-4	-5	91
O=C(NCc1ccccc1)c1ccc2nc(-c3ccco3)c(-c3ccco3)nc2c1	·	93*[fluorescence artefact?]	97*[fluorescence artefact?]	5	-2	36
COC(=O)c1cc2sc(Cl)cc2n1CC(=O)Nc1ccc(OC)c(OC)c1OC	-1	54*[fluorescence artefact?]	25	7	2	109
Cc1nc2c(c(=O)n1CCC1=CCCCC1)c1nc3ccccc3nc1n2/N=C/c1ccco1	8	79*[fluorescence artefact?]	55*	3	5	105
O=C(CSCC(=O)NCc1ccco1)NCc1ccco1	4	5	5	-3	0	84
CCn1c(SC(C)C(=O)O)nc2sc3c(c2c1=O)CCC3 (stereo not drawn)	·	93*[fluorescence artefact?]	92*[fluorescence artefact?]	13	2	3
CC(C)(C)OC(=O)N1CCC(c2cc(=O)n3[nH]c(-c4ccc(Cl)cc4)cc3n2)CC1	·	31	11	-28	6	251*[fluorescence artefact?]
Cc1cccc(Nc2ncnc3ccccc23)c1	7	·	·	·	·	·
CN1CCCC1=NC(=S)CN1CCCC1=S	97*	·	·	·	·	·
COC(=O)c1ccc(CC(=O)c2c(C)cc(O)cc2O)o1	2	35	52*	-1	1	75
COc1ccccc1NC(=O)CC1S/C(=N\N=C\c2ccccc2)NC1=O (stereo not drawn)	5	·	·	·	·	·
COc1ccc(C(=O)NCC(c2cccnc2)N2CCN(c3ccccc3OC)CC2)cc1OC (stereo not drawn)	1	-8	-8	-3	24*	99
CC1=CC2(O)OCCN(CCO)C2=CC1=O (stereo not drawn)	·	78*[fluorescence artefact?]	86*[fluorescence artefact?]	16	-2	25
C=CCN=C1CC(C)(C)CC(=O)/C1=C(/O)CCC	102*	·	·	·	·	·
COc1ccc(OC)c(N)c1	-5	91*[fluorescence artefact?]	63*[fluorescence artefact?]	2	8	0
c1ccc(Nc2ncnc3c2oc2ccccc23)cc1	-2	0	-2	9	0	112
CCOC(=O)C1=C(C)OC(N)=C(C#N)C1c1ccoc1 (stereo not drawn)	0	4	2	5	2	106
SMILES	HePTP inhibitor	ERa SRC1 inh	ERb SRC1 inh	Smad3 FoxH1 inh	Calb biofilm kill	ERa SRC1 pot
O=C(Nc1ccc(-c2nc3ccccc3c(=O)o2)cc1)c1cccc([N+](=O)[O-])c1	-8	·	·	·	·	·
COc1ccc(NC(=O)c2ocnc2C)cc1OC	-7	-5	-6	3	6	111
CN(C)CCNc1ncnc2c1sc1nc(N3CCOCC3)c3c(c12)CC(C)(C)SC3	·	5	-6	-8	6	89
Cc1cccc(NC(=O)C2CCN(c3nc(C)cc(C)n3)CC2)c1	2	0	55*[fluorescence artefact?]	7	2	115
COc1ccc(CC(=O)Nc2ccc(-c3noc(-c4ccc(Cl)cc4)n3)cc2)cc1	·	66*	40	-11	-5	128
CCOc1ccc(-c2cc(C)n3nc(C(=O)Nc4ccc(C(C)=O)cc4)cc3n2)cc1	94*	·	·	·	·	·
CCOC(=O)Nc1sc2c(c1C(N)=O)CCC(C)C2 (stereo not drawn)	103*	·	·	·	·	·
CCOc1cc(-n2cnnn2)c(OCC)cc1NC(=O)c1cnccn1	38	55*	26	16	3	137
Cc1ccc(C)c(-c2nc3ccc(N)cc3[nH]2)c1	19	0	-5	10	4	116
COC(=O)c1ccc2c(=O)n(CCCCCC(=O)NCc3ccc4c(c3)OCO4)c(=O)[nH]c2c1	·	88*	43	2	4	78
N#Cc1c(N)nc(SCC(=O)c2ccccc2)c(C#N)c1-c1ccc(Cl)cc1	2	·	·	·	·	·
Cc1ccc(-c2cc3nc(-c4ccccc4)cc(N4CCOCC4)n3n2)cc1	·	-25	-20	14	1	174
O=C(OCC(=O)N1CCCC1)c1cncc(Br)c1	14	-1	55*	2	6	101
Cc1ccccc1C(=O)Nc1nnc(-c2ccco2)s1	2	·	·	·	·	·
CCCCNC(=O)c1ccc2nc(-c3ccco3)c(-c3ccco3)nc2c1	7	·	·	·	·	·
COc1cc(NC(=O)c2cccs2)c(C(=O)OCC(=O)NC(=O)NCc2ccccc2)cc1OC	·	39	1	-418	4	344*
CCN(CC)CCCCOc1ccc(Cl)c(C)c1	19	·	·	·	·	·
COc1ccc(N(CC(=O)Nc2ccc(Br)cc2)S(C)(=O)=O)c(OC)c1	-2	·	·	·	·	·
COc1ccc(N2C(=O)/C(=C/c3cc([N+](=O)[O-])cc(OC)c3O)SC2=S)cc1	104*	·	·	·	·	·
CCc1cccc(C)c1NC(=O)/C=C/c1cccc([N+](=O)[O-])c1	0	·	·	·	·	·
Cc1cc(NC(=O)CSc2nnc(-c3ccco3)o2)no1	3	2	0	5	5	255*[fluorescence artefact?]
Cc1ccc(C)c(OCC(=O)Nc2nonc2NC(=O)COc2cc(C)ccc2C)c1	-3	63*[fluorescence artefact?]	22	-1	8	64
Clc1ccc(-c2nc(-c3ccccn3)no2)cc1Cl	4	27	17	-3	6	265*
CN(Cc1cc(C(C)(C)C)cc(Br)c1O)Cc1cc(C(C)(C)C)cc(Br)c1O	·	·	·	96*	·	·
Nc1ccc(N2CCN(C(=O)c3ccco3)CC2)cc1	·	85*[fluorescence artefact?]	55*[fluorescence artefact?]	8	2	3
SMILES	HePTP inhibitor	ERa SRC1 inh	ERb SRC1 inh	Smad3 FoxH1 inh	Calb biofilm kill	ERa SRC1 pot
Cc1nc2c(F)c(F)c(C(F)(F)F)c(F)c2[nH]1	-6	0	1	-11	2	126
Cc1cc(C)c(C(=O)COc2cccnc2[N+](=O)[O-])cc1C	·	55*[fluorescence artefact?]	89*	1	4	54
CCSc1nnc2n(-c3ccc(OC)cc3)c(=O)c3c4c(sc3n12)COC(C)(C)C4	-4	·	·	·	·	·
CCOC(=O)NC(Nc1ccccc1[N+](=O)[O-])(C(F)(F)F)C(F)(F)F	-2	·	·	·	·	·
CCOC(=O)c1ccc(NC(=S)NC(NC(=O)Cc2ccccc2)C(Cl)(Cl)Cl)cc1 (stereo not drawn)	104*	·	·	·	·	·
Cc1cc2nc(-c3cc(NC(=O)COc4ccccc4[N+](=O)[O-])ccc3Cl)oc2cc1C	-7	·	·	·	·	·
CC(C)(C)n1nnnc1C(c1cc2cc3c(cc2[nH]c1=O)OCCO3)N1CCSCC1 (stereo not drawn)	-1	7	0	-1	9	85
C/C(=N\NC(=O)c1cc(Br)ccc1O)c1cccnc1	-1	·	·	·	·	·
